The values below come from the supplement of paper PMC6897291.

In the assay the test system is U-2932. In words: growth inhibition by drug alone (1 - RLU/untreated control) (fraction); higher = stronger inhibition. Particulars: 177Lu-lilotomab satetraxetan 0 ug/ml. The method, then: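 U-2932 ABC-DLBCL cells were pretreated or not for 18 h with 1 ug/ml 177Lu-lilotomab satetraxetan (600 MBq/mg), washed and seeded (3000 cells/well) on 384-well plates pre-printed with the Selleck Cambridge Cancer Compound library. Viability was read by RealTime-Glo luminescence on days 3-6 after seeding. Effect = 1 - RLU/mean RLU of the 48 untreated no-drug control wells per plate; Bliss score = (M-E)/(1-Fa), with E the expected Bliss-additive effect.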

On to `CC(C)C[C@H](NC(=O)[C@H](Cc1ccccc1)NC(=O)c1cnccn1)B(O)O` [Bortezomib (Velcade)], for which the “growth inhibition by drug alone” value was determined as 0.965 (10 nM, time (day): 3); 0.971 (10 nM, time (day): 4); 0.976 (10 nM, time (day): 5); 0.978 (10 nM, time (day): 6); 0.985 (1000 nM, time (day): 3); 0.984 (1000 nM, time (day): 4). For the same molecule, the “growth inhibition by drug alone” value by setting is: (1000 nM, time (day): 5) 0.985; (1000 nM, time (day): 6) 0.985.

With `Cc1cc(Nc2cc(N3CCN(C)CC3)nc(Sc3ccc(NC(=O)C4CC4)cc3)n2)n[nH]1` [VX-680 (MK-0457, Tozasertib)], the “growth inhibition by drug alone” value by setting is: (10 nM, time (day): 3) 0.0135; (10 nM, time (day): 4) -0.0133; (10 nM, time (day): 5) -0.0455; (10 nM, time (day): 6) -0.102; (1000 nM, time (day): 3) 0.116; (1000 nM, time (day): 4) 0.0957. For the same molecule, the “growth inhibition by drug alone” value by setting is: (1000 nM, time (day): 5) 0.0508; (1000 nM, time (day): 6) 0.219.

Turning to `Cc1cccc(-c2nn3c(c2-c2ccnc4ccc(C(N)=O)cc24)CCC3)n1`, the “growth inhibition by drug alone” value (10 nM, time (day): 3) was -0.0698; the “growth inhibition by drug alone” value (10 nM, time (day): 4) was -0.0435; the “growth inhibition by drug alone” value (10 nM, time (day): 5) is -0.0298; the “growth inhibition by drug alone” value (10 nM, time (day): 6) is 0.0787; the “growth inhibition by drug alone” value (1000 nM, time (day): 3) is -0.0166; the “growth inhibition by drug alone” value (1000 nM, time (day): 4) was -0.0114. The “growth inhibition by drug alone” value was -0.0422 (1000 nM, time (day): 5) and -0.0441 (1000 nM, time (day): 6).

Consider `CCN(CC)CCNC(=O)c1c(C)[nH]c(/C=C2\C(=O)Nc3ccc(F)cc32)c1C` [Sunitinib Malate (Sutent)], for which the “growth inhibition by drug alone” value is 0.0107 (10 nM, time (day): 3); 0.0161 (10 nM, time (day): 4); -0.0625 (10 nM, time (day): 5); -0.274 (10 nM, time (day): 6); -0.0117 (1000 nM, time (day): 3); -0.00484 (1000 nM, time (day): 4). Besides, the “growth inhibition by drug alone” value is -0.0741 (1000 nM, time (day): 5) and -0.207 (1000 nM, time (day): 6).

In the case of `CCN1CCN(Cc2ccc(-c3cc4c(N[C@H](C)c5ccccc5)ncnc4[nH]3)cc2)CC1`, the “growth inhibition by drug alone” value (10 nM, time (day): 3) is -0.00148; the “growth inhibition by drug alone” value (10 nM, time (day): 4) is 0.0172; the “growth inhibition by drug alone” value (10 nM, time (day): 5) came out at 0.023; the “growth inhibition by drug alone” value (10 nM, time (day): 6) is 0.0324; the “growth inhibition by drug alone” value (1000 nM, time (day): 3) is -0.166; the “growth inhibition by drug alone” value (1000 nM, time (day): 4) is -0.174. The “growth inhibition by drug alone” value by setting is: (1000 nM, time (day): 5) -0.287; (1000 nM, time (day): 6) -0.315.
